{"source": "PubChem BioAssay (NCI)", "note": "Values joined by “and” are separate entries in the source; they are usually repeats but may differ in a detail not shown here. Identical values can stand only once. Compounds without any hit were thinned out: in the full panel of roughly 83,000, 20% have a hit.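 Results are percent growth after 48 hours of single-concentration exposure. 100 means growth as in untreated cells, lower positive values show inhibition; negative values down to -100 show cell death.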 Values without a mark were called inactive. Active and inactive are the calls of the source. Rule for the calls: active = growth percent below 10; inactive = the rest."}
{"system": "MDA-MB-468 breast", "assay": "NCI-60 one-dose screen, 48 h (100 = growth as untreated, 0 = no growth, -100 = all killed)", "conditions": "10 µM unless noted"}
{"smiles": "CCOCCNc1ccc(S(=O)(=O)c2ccc(N)cc2)cc1N", "growth": "95.9%"}
{"smiles": "O=C(c1ccccc1)C(Sc1ccccc1)c1ccccc1", "note": "(stereo not given)", "growth": "88.7%"}
{"smiles": "CC1=C(CCCOC(=O)NCCCl)C2=C(C)C3(CC3)[C@@](C)(O)C(=O)C2=C1", "growth": "-55% (active)"}
{"smiles": "O=C1OC(c2ccc(-c3ccccc3)cc2)=C/C1=C/c1c(Cl)cccc1Cl", "growth": "90.8%"}
{"smiles": "CCN(CC)CCCC(C)Nc1ccnc2cc(Oc3ccccc3)ccc12", "note": "(stereo not given)", "growth": "31.5% and 70.2%"}
{"smiles": "Cn1cc(-c2nc(N)nnc2-c2c[nH]c3ccc(Br)cc23)c2cc(F)ccc21", "growth": "75.5%"}
{"smiles": "CN(C)CCC(=O)c1c[nH]c2ccccc12", "growth": "106%"}
{"smiles": "CCN(CC)CCSCCCNc1c(C)cnc2cc(Cl)ccc12", "growth": "85.6%"}
{"smiles": "O=C(NO)c1ccc(Cn2c(=O)n(-c3ccccc3)c(=O)c3ccccc32)cc1", "growth": "16.9%"}
{"smiles": "Cc1nn(-c2ccccc2)c(Cl)c1/C=C(/NC(=O)c1ccccc1)c1nc2ccccc2[nH]1", "growth": "113%"}
{"smiles": "Cn1ccc(=O)c(C(=O)Nc2nsc3ccc([N+](=O)[O-])cc23)c1", "growth": "87.1%"}
{"smiles": "OC(c1ccccc1)(c1ccccc1)c1ccccc1-c1ccccc1", "growth": "69.1%"}
{"smiles": "C#CC(C)(O)[C@@H]1C[C@H](CC(=O)O)C1(C)C", "note": "(stereo not given in full)", "growth": "114%"}
{"smiles": "COc1ccc2[nH]cc(-c3nonc3-c3c[nH]c4ccc(Br)cc34)c2c1", "growth": "77.8%"}
{"smiles": "C[C@@H]1N=C(c2ccc3ccccc3n2)Nc2nc3ccccn3c2C1=O", "growth": "107%"}
{"smiles": "Cc1cnc(C(=O)NNc2nc3sc4c(c3c(=O)n2C)C(C)CCC4)cn1", "note": "(stereo not given)", "growth": "-28% (active)"}
{"smiles": "O=C(O)CCCC(=O)O", "growth": "94.9%"}
{"smiles": "COc1cc(CC#N)c([N+](=O)[O-])cc1OC", "growth": "100%"}
{"smiles": "CCC1=C[C@]2(C3CC(=O)N(c4ccccc4)C3=O)CC(C(C)(C)C)C[C@@H]2[C@@H]2C(=O)N(c3ccccc3)C(=O)[C@H]12", "note": "(stereo not given in full)", "growth": "90.2%"}
{"smiles": "O=C(C[n+]1ccccc1Cl)c1ccc2c(c1)CCCC2", "growth": "45.1%"}
{"smiles": "COc1ccc(-c2nc3sc4c(c3c(=O)[nH]2)CCCC4)c2ccccc12", "growth": "25%"}
{"smiles": "COc1ccc(/C=C/C(=O)c2ccc(NC(=O)CSc3nnc(-c4ccc(OC)cc4)n3-c3ccccc3)cc2)cc1", "growth": "106%"}
{"smiles": "OCCN(CCO)c1ccc2ccccc2c1", "growth": "107%"}
{"smiles": "O=C(NC(=S)Nc1ccc(Cl)cc1)c1ccccc1", "growth": "-37% (active)"}
{"smiles": "O=C(Nc1cccc(F)c1)c1cc(=O)[nH]c2cc(Br)ccc12", "growth": "55.3%"}
{"smiles": "COC(=O)CCSC1=C(C)C(=O)c2ccccc2C1=O", "growth": "-24.5% (active)"}
{"smiles": "COC(=O)CCCNS(=O)(=O)c1cc(C(=O)Nc2ccc(NC(=O)c3cc(S(=O)(=O)NCCCC(=O)OC)c(O)c(O)c3O)cc2)c(O)c(O)c1O", "growth": "98.7%"}
{"smiles": "COc1cc(C(=O)/C=C/c2c[nH]c3ccccc23)cc(OC)c1OC", "growth": "-5.45% (active)"}
{"smiles": "CCCCC(CCCCCC(CCCC)C1NC(C)Cc2cc(OC)c(OC)cc21)C1NC(C)Cc2cc(OC)c(OC)cc21", "note": "(stereo not given)", "growth": "-84.7% (active)"}
{"smiles": "O=C(O)c1cc([N+](=O)[O-])ccc1Cl", "growth": "109%"}
{"smiles": "COc1ccc(-c2cc(=O)oc3ccc(Cl)cc23)cc1F", "growth": "26.5%"}
{"smiles": "CCCCn1c2cc(OCc3cn(-c4ccc(Cl)cc4)nn3)ccc2c2ccnc(C)c21", "growth": "22.3%"}
{"smiles": "CN(CCC#N)C(=O)Nc1ccccc1", "growth": "109%"}
{"smiles": "COc1cc2c3c(n(CCCNCC4CC4)c(=O)c2cc1OC)-c1cc2c(cc1C3=O)OCO2", "growth": "41.4%"}
{"smiles": "COc1cc2c(cc1OC)C(=O)/C(=C/c1cc(C)c(O)c(C)c1)S2", "growth": "11.4%"}
{"smiles": "O=C(/C=C/c1cccc(C(F)(F)F)c1)Nc1cccc(C(F)(F)F)c1", "growth": "55.6%"}
{"smiles": "N/C(=N\\c1nc2c(Cl)cccc2s1)C(Cl)(Cl)Cl", "growth": "22.6%"}
{"smiles": "N#C/C(=C/N1C(=O)/C(=C/c2ccc([N+](=O)[O-])cc2)SC1=S)c1nc2ccccc2s1", "growth": "84%"}
{"smiles": "C=CCSC(CC)(CC)C(=O)NC", "growth": "99.3%"}
{"smiles": "COc1ccc2[nH]cc(-c3nc(-c4cn(C)c5ccncc45)cs3)c2c1", "growth": "102%"}
